# Among all 1,400 compounds or so, about 980 (70%) were called active. Not shown: some 16% with an inconclusive outcome. The set was probably picked from earlier hits. Only a sample is shown. Unmarked numbers belong to inactive results. Calls come from the whole dose curve.
# Experiment: Natriuretic polypeptide receptor (hNpr1) antagonism - Counterscreen GloSensor control cell line; note: nearly all actives have a fitted effect of over 70% in size
# Conditions: HEK293 GloSensor cGMP, SNP-stimulated, luminescence; series mostly up to 57.6 µM; activity change, negative = inhibition: at the top concentration
# Method: cGMP production was measured using a circular permutated firefly luciferase (FLuc) enzyme functionally linked to the cGMP binding domain of human phosphodiesterase 5 (GloSensor technology pGS-40F, (Fan, F. et al. 2008). The cGMP-sensor was expressed in human embryonic kidney 293 (HEK-293) cells and FLuc activity was measured after stimulation with the NO-donor sodium nitroprusside (SNP). SNP activates the endogenously expressed soluble guanylyl cyclase (GC) producing cGMP which then binds to the GloSensor resulting in FLuc activation, the enzymatic activity of which can be measured as bioluminescence with addition of luciferin substrate. F. Fan, B. F. Binkowski, B. L. Butler, P. F. Stecha, M. K. Lewis, K. V. Wood, Novel genetically encoded biosensors using firefly luciferase. ACS Chem Biol 3, 346-351 (2008).
# PROTOCOL TABLE (as described by Inglese J, Shamu CE and Guy RK. 2007) SEQUENCE No. (e.g., 1, 2, 3, etc.); PARAMETER (e.g., Cells, Incubation, Reagent, etc.); VALUE and DESCRIPTION. 1. Cells. Seed 1500 HEK293 cGMP-sensor cells per well in 4uL into Greiner 1536-well white/solid bottom high base, TC plates. 2. Incubation. Incubate plated cells at 37C in 5% CO2, 95% RH overnight. 3. Reagent. Add 1uL per well GloSensor reagent from Promega (2% final concentration) or CO2 independent media vehicle control to respective columns of Greiner 1536-well plates. 4. Incubation. Incubate plated cells at room temperature for 2 h, protect from light. 5. Compounds. Library compounds and DMSO vehicle control added at 23nL per well, transferred by Pin Tool. 6. Incubation. Incubate plated cells for 30 min. at room temperature, protect from light. 7. Detector. GloSensor baseline pre-read luminescence measured using CCD-based camera (Viewlux). 8. Compound. Add 1uL of sodium nitroprusside (SNP) to 50 uM final concentration to stimulate soluble guanylyl cyclase (GC) or CO2 independent media as vehicle control. 9. Incubation. Incubate treated cells at room temperature for 20 min., protect from light. 10. Detector. GloSensor post-SNP luminescence measured using CCD-based camera (Viewlux). NOTES (numbers refer to Sequence numbers above; values are from representative experiments) 1. HEK293 cells expressing GIP/pGS-40F were grown to 85-95% confluence (48-72 h) in T175 culture flasks (CO2 independent media supplemented with 10% FBS, 1% Pen/Strep antibiotics, and 1 ug/mL puromycin). Trypsinize and harvest cells from T175 culture flasks and filter through 40 um cell strainer. Cells counted with Invitrogen Countess (30,000,000 - 50,000,000 cells/flask). Cells diluted to a final concentration of 375 cells/uL in CO2 independent media and a Millipore multidrop used to dispense 1500 cells per well (4uL/well) into 13 1536-well Greiner White/Solid bottom, high base tissue-culture treated (TC) plates and one Aurora 1536-well Black/Clear bottom, low base, TC plate (for visual inspection of cell health throughout the duration of the assay). 2. Cells incubated for 24 h. at 37C in 95% RH incubator with metal lid having gas-exchange holes. 3. Prepare GloSensor Reagent (Promega): Reconstitute GloSensor luciferase substrate by adding 8.2mL Hepes buffer to 250mg substrate, mix well, protect from light and stored at -80C. Prepare a fresh 12% GloSensor solution in CO2 independent supplemented plating media (see above). Mix well and store at ambient temperature, protected from light. 1uL 12% GloSensor Luciferase Reagent added (2% final concentration) to respective columns of 13 x 1536-well Greiner plate with BioRaptr, 1uL CO2 independent plating media added to respective columns as vehicle control with BioRaptr. 4. Cells incubated for 2 h. at ambient temperature, protected from light with metal lid having gas-exchange holes. 5. 23nL of library compounds or DMSO vehicle control transferred to 13 Greiner white/solid bottom high base, TC plates in 11 interplate 1:3 titrations (see Yasgar, A. et al. 2008) with Pintool. 6. […]
# % is set by controls: 0 for no effect and ±100 for the full control effect; potency is the fitted concentration of half-maximal effect.
SMILES,Potency,"activity change, negative = inhibition"
CCc1ccc(C(=O)N2CCN(c3cc(-c4ccc(F)cc4)[nH]n3)CC2)cc1,21.7 µM (active),–
COc1ccc(C2Cn3nnc(C(=O)N4CCN(C(=O)c5cccc(Cl)c5)CC4)c3CO2)cc1 (stereo unspecified),12.2 µM (active),–
COc1cccc(C2C(C(=O)Nc3ccccc3)=C(C)N=C3SC=C(CC(=O)NCC(C)C)N32)c1 (stereo unspecified),–,-23.8%
COc1ccc(OCC2(C)COc3ccc(C(=O)Nc4cccnc4)cc3N2)cc1 (stereo unspecified),49.8 µM (active),–
O=[S+]1([O-])NCC2(CCCN(Cc3ccc(C(F)(F)F)cc3)C2)Oc2ncccc21 (stereo unspecified),15.3 µM (active),–
COc1ccc(-c2noc(CC3CCN(C(=O)Cc4ccccc4)CC3)n2)cc1,27.3 µM (active),–
CN(Cc1csc(-c2ccccc2)n1)c1cc(C2CC(O)C2)nc(N)n1 (stereo unspecified),1.93 µM (active),–
Cc1nn2c(c1-c1ccccc1-c1ccccc1)N(CC1CC1)CCC2,2.8 µM (active),–
O=C(c1cc(F)ccc1Cl)N1CCN(c2cc(-c3ccc(F)cc3)[nH]n2)CC1,24.3 µM (active),–
COc1ccc(CN2C(=O)CO[C@H]3CN(Cc4ccc5c(c4)OCO5)C[C@H]32)cc1,28 µM (active),–
O=C(c1ccc(Cl)cc1)N1CCCC(n2cc(-c3nc(-c4ccccc4)no3)nn2)C1 (stereo unspecified),13.7 µM (active),–
Cc1cc(N2CCCC(Cn3cc(Cc4ccccc4)nn3)C2)nc(N)n1 (stereo unspecified),4.85 µM (active),–
CC(C)c1cc(C(=O)N2CCC(n3cc(-c4ccccn4)nn3)CC2)n(C)n1,15.3 µM (active),–
Cc1c[nH]c(CN2CCCC(CCc3ccc(F)cc3F)C2)c(C)c1=O (stereo unspecified),2.43 µM (active),–
COc1ccc(-c2noc(CC3CCN(C(=O)Cc4ccc(OC)c(OC)c4)CC3)n2)cc1,3.85 µM (active),–
COc1ccc(CC(=O)N2CCC(Cc3nc(-c4ccccc4)no3)CC2)cc1OC,13.7 µM (active),–

SMILES,Potency,"activity change, negative = inhibition"
O=C(c1ccccc1)N1CCC(C(=O)N2CCC(Cc3nc(-c4ccc(F)cc4)no3)CC2)CC1,13.7 µM (active),–
COc1ccc(CCNC(=O)c2noc(-c3ccc(C)cc3)n2)cc1OC,21.7 µM (active),–
N#Cc1cccc(CN2CCC(C3=NC(O)c4cc(F)ccc4N3)CC2)c1 (stereo unspecified),19.3 µM (active),–
CN1CCN(C(=O)C(C)(C)Oc2nn(Cc3cccc(Cl)c3)c3ccccc23)CC1,–,1.63% [at 86.2 µM]
O=C(c1ccc(F)cc1Cl)N1CCC(n2cc(-c3nc(-c4ccccc4)no3)nn2)C1 (stereo unspecified),4.32 µM (active),–
OC1(Cc2cc(-c3ccccc3)no2)CCN(c2ncncn2)CC1,6.85 µM (active),–
Fc1ccc(CNC[C@H]2Cn3c(-c4ccc5c(c4)OCCO5)cnc3CO2)cc1,–,-28.3% [at 86.2 µM]
COc1ccc(-c2noc(CC3CCN(C(=O)Cc4ccc(C)cc4)CC3)n2)cc1,30.6 µM (active),–
O=C1c2cnc(-c3ccc(Cl)cc3)nc2OCCN1Cc1ccccc1,35.3 µM (active),–
O=c1[nH]c(C2CCCN(Cc3ccccn3)C2)nn1-c1ccc(Cl)cc1 (stereo unspecified),9.68 µM (active),–
Cc1nn2c(c1-c1ccnn1C(C)C)N(CC1CCOCC1)CCC2,–,-21.4% [at 86.2 µM]
COc1ccc(C(CC(=O)N(C)Cc2cc(C3CC3)n[nH]2)c2ccccc2)cc1 (stereo unspecified),–,4.58%
COc1cccc(-c2noc(CC3CCN(C(=O)c4ccc(F)cc4)CC3)n2)c1,4.85 µM (active),–
O=C(c1ccccc1)N1CCNc2cnc(Nc3cccc(C(F)(F)F)c3)nc2C1,22.2 µM (active),–
O=C(c1ccccn1)N1CC(Oc2ccc(-c3noc(C4CC4)n3)cc2)C1,13.7 µM (active),–

# Reference: PubChem BioAssay AID1347051 (National Center for Advancing Translational Sciences (NCATS), 2019)
